From PubChem BioAssay (NCI)
About 83,000 compounds went through this panel and 20% of them were active in at least one assay; those are over-represented in the sample as a whole.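 Interpretation: 100, growth as untreated; towards 0, rising growth inhibition; 0, no net growth; 0 to -100, cell death. Compounds scoring below 10 were considered active.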 A number with no mark means an inactive call. Calls of active or inactive are those of the source.

Test system: OVCAR-3 ovarian
Assay: NCI-60 one-dose screen, 48 h (100 = growth as untreated, 0 = no growth, -100 = all killed)
Conditions: 10 µM
Method: Growth inhibition of the OVCAR-3 human tumor cell line is measured as a screen for anti-cancer activity. Cells are grown in 96 well plates and exposed to the test compound for 48 hours. Compounds are tested at a single concentration, which is 10^-5 M for most compounds. The reported endpoint is percent growth (GI% or GIPRCNT), where numbers from 0 - 100% represent growth inhibition, and numbers from -100% - 0 represent cell death. For example, a value of 40 represents 60% growth inhibition. A value of 0 means no net growth occurred over the course of the experiment. A value of -40 indicates 40% of cells at the beginning of the experiment died by the end of the experiment. A value of -100 means all cells are dead at the end of the experiment.
NCI-60 Human Tumor Cell Lines Screen was performed using the standard one-dose NCI protocol, which is described in more detail at https://dtp.cancer.gov/discovery_development/nci-60/default.htm.
Compounds with GIPRCNT values below 10 were considered active. Activity score was based on GIPRCNT using the following formula: […]
Score is 0 for GIPRCNT values of 100 or above, 50 for GIPRCNT values of 0, and 100 for GIPRCNT values of -100.

| Compound | growth |
| --- | --- |
| Oc1ccccc1O | 92.3% |
| CC1=CC(=O)c2ccccc2C1=O | 113% |
| N#Cc1ccc(OC(=O)Nc2ccc(Cl)c(Cl)c2)cc1 | 33.3% |
| Cc1cc(Cc2cc(C)c(N)cc2N)c(N)cc1N | 94.9% |
| CSc1[nH]c(=O)ncc1F | 107% |
| CC(=O)OC(OC(C)=O)C1CCCO1 (stereo not given) | 114% |
| Cc1ccc(Cl)cc1N1C(=O)CC(Sc2ccccc2N)C1=O (stereo not given) | 106% |
| CCCCC(CC)COC(C)=O (stereo not given) | 105% |
| CC1(C(=O)O)NC(C(=O)O)Cc2c1[nH]c1ccccc21 (stereo not given) | 112% |
| COc1ccc(C(C)C=O)cc1 (stereo not given) | 108% |
| CCOC(=O)C(O)C(O)C(=O)OCC (stereo not given) | 107% |
| CCCCCCCO | 115% |
| Cc1ccccc1N=C(c1ccccc1)C1C(=O)c2ccccc2C1=O | 71.9% |
| COc1cccc(O)c1O | 6.36% (active) |
| CC1CC(O)C2C3(C)CCCC2(COC3=O)C12CCC1(CCOC1=O)O2 (stereo not given) | 110% |
| CCOC(=O)C(CCC(C)C)C(=O)OCC | 109% |
| OC1OC(COC(c2ccccc2)(c2ccccc2)c2ccccc2)C(O)C(O)C1O (stereo not given) | 104% |
| COc1cc2c3c(n(C)c(=O)c2cc1OC)-c1cc2c(cc1C3=O)OCO2 | 104% |
| O=C(O)C(O)c1ccccc1 (stereo not given) | 112% |
| CCOc1ccc(Br)cc1/C=N\N=C\c1cc(Br)ccc1OCC | 96.8% |

| Compound | growth |
| --- | --- |
| CNS(=O)(=O)c1ccc(Cl)c(Cl)c1 | 123% |
| COc1cc(-c2ccc(NC(=O)NC3CC3)c(OC)c2)ccc1NC(=O)NC1CC1 | 97.3% |
| O=C1c2ccccc2C(=O)c2c1ccc(C(=O)O)c2[N+](=O)[O-] | 115% |
| CSC(=N\N=C\c1ccc(N(C)C)cc1)/N=C/N(C)C | 112% |
| OCc1ccc(-c2ccc(-c3ccc(CO)s3)o2)s1 | -30.8% (active) |
| CCOc1ccc(I)cc1 | 116% |
| COc1ccc(Oc2c(I)cc(CC(NC(C)=O)C(=O)O)cc2I)cc1 (stereo not given) | 99% |
| Cc1c(O)cccc1O | 109% |
| C#CCSc1nnnn1-c1ccc(Br)c(C)c1 | 106% |
| O=[N+]([O-])c1ccc(Sc2ccncn2)c([N+](=O)[O-])c1 | 63.7% |
| O=[N+]([O-])c1cccc2nsnc12 | 107% |
| O=[N+]([O-])c1ccc(-c2noc(-c3cccs3)n2)cc1 | 106% |
| CCN=c1cc2sc3cc(NCC)c(C)cc3nc-2cc1C | -33.8% (active) |
| CCOC(=O)C(C#N)Cc1ccccc1 (stereo not given) | 117% |
| COc1cc(C(=O)NC(=S)Nc2ccc3ccccc3c2)cc(OC)c1OC | 107% |
| CC(=O)Nc1cccc(Cl)c1C | 102% |
| COS(=O)(=O)c1ccc(Br)cc1 | 101% |
| O=c1cc(-c2ccccc2)[nH]c2c1CCCC2 | 15.9% |
| O=S(=O)(O)c1ccc(Cl)c(Cl)c1 | 123% |
| CC1SC(N)=NC1=O (stereo not given) | 116% |
